High-throughput results deposited in PubChem BioAssay by several laboratories.
MPTP inh: mitochondrial permeability transition pore inhibitors, primary screen, biochemical, isolated mouse mitochondria, absorbance. Ca2+ swelling absorbance, 30 min. inhibition, % at 10 µM. actives 1.4% (n = 360,000). AID 602449, 2012;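 active = inhibition of 50% or more, scaled per plate between neutral and stimulator controls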
HSF-1 act: HSF-1 activators, primary screen, NIH3T3-HGL cells, MG132 stress, luminescence, single point; NIH3T3-HGL HSF-1 luciferase reporter, 8 h; 100% = twice DMSO control signal; activation, % at 9 µM; actives 1.7% (n = 300,000);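 active = mean replicate activation of at least 50% with a set share of replicates each reaching 50%; inconclusive = only one of those two conditions met; inactive = mean below 50% and too few replicates reaching it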
HSP90 inh: HSP90 inhibitors, primary screen, cell lysate, luminescence | Heat shock protein HSP 90 (rabbit reticulocyte lysate; luciferase refolding) | Rabbit reticulocyte lysate, luciferase refolding luminescence, 3 h | inhibition, % at 5.6 µM | actives 0.91% (n = 290,000);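 active = inhibition above the screen-wide mean plus 3 SD, computed separately per campaign, cut at about 16% in these data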;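 note: inhibitors lower the luminescence because luciferase stays unfolded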
HSF1 inhib: HSF1 inhibitors in luciferase reporter cells, primary screen, cell-based, NIH3T3, luminescence; NIH3T3-HGL HSE-luciferase, MG132-induced, luminescence 8 h; active compounds read low; activity change, negative = inhibition, % at 7.5 µM (by protocol); actives 0.77% (n = 300,000); AID 2098, 2009;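 active = more than half of replicate wells show activity change below -50%, luminescence cut by over half; inconclusive = some wells, but at most half, below -50%; inactive = no replicate well below -50%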;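 note: luciferase reports HSF-1 transcriptional activity via heat shock element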
Platelet DG rel: inhibitors of platelet dense granule secretion, primary screen, cell-based, MLPCN, human platelets | actives 0.22% (n = 300,000) | human platelet-rich plasma, SFLLRN dense granule ATP release, luminescence | inhibition, %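 (compounds screened at 7.5 µM in platelet-rich plasma)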;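 active = mean replicate score, as percent of positive control, at or above 50; inconclusive = mean below 50 but at least one replicate at or above 50; inactive = mean and every replicate below 50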
dFosB act: activators of delta FosB homodimer, primary screen, biochemical, fluorescence polarization, TAMRA-CDK5 oligo, single point; purified delta FosB; percent of positive-control signal above neutral wells; activation, % at 25 µM; actives 0.99% (n = 340,000); AID 493131, 2011;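 active = mean activation above about 17%, with every replicate also reaching it, limit read from the data, passing the limit was not always enough; inconclusive = only one of the two conditions met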
Target sequence (P13346 whole entry, looked up): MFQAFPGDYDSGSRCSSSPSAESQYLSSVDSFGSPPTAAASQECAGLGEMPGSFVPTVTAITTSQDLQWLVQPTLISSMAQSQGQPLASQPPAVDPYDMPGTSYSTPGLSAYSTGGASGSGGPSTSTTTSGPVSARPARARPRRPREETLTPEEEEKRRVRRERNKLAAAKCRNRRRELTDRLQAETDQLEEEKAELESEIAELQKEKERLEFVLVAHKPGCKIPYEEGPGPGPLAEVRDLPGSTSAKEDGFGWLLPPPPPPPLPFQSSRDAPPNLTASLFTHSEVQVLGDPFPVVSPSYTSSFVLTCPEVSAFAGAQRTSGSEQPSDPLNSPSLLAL
MPTP counter: fluorescence retest of MPTP screen hits in isolated mitochondria, single concentration. actives 78% (n = 5,000). AID 624504, 2012. shares compounds with MPTP inh. inhibition, % at 10 µM. membrane potential, Rhodamine 123 fluorescence; in the data active = inhibition above about 22%
MPTP abs DR: mitochondrial permeability transition pore inhibitors, dose response, biochemical, absorbance, uHTS hits | shares compounds with MPTP inh | isolated mitochondria swelling | IC50, µM | actives 58% (n = 780) | AID 651561, 2012; in the data active = IC50 below about 20 µM
MPTP counter DR: fluorescent counter-screen in isolated mitochondria, dose response, counter-screen for MPTP inhibitor project, biochemical, fluorescence, uHTS hits; shares compounds with MPTP inh; isolated mitochondria counterscreen, fluorescence read-out; IC50, µM; actives 49% (n = 780); AID 651564, 2012; in the data active = IC50 below about 80 µM
Of the large screens only hits and unclear results are named; the others gave an inactive call (follow-up assays come after a bar, where shown); ! = a repeat was not active. Hits are enriched below; roughly 4.9% of the tested compounds scored in any of these assays.

Cc1cc(NS(=O)(=O)c2ccc(NC(=O)Cc3ccc(Cl)c(Cl)c3)cc2)no1	none (no result: HSF-1 act, HSP90 inh, HSF1 inhib, Platelet DG rel)
Cc1ccc(CN2CCN(CC(=O)NCCCN3CCN(c4ccc(F)cc4)CC3)C2=O)cc1	MPTP inh 56 | MPTP counter inactive | MPTP abs DR 14 | MPTP counter DR 18
C/C(CC(=O)Nc1cccc(Br)c1)=N\NC(=O)c1ccc(O)cc1O	none
COCCNc1nc2nonc2nc1NC(C)c1ccccc1Cl (stereo unspecified)	MPTP inh 74.6 | MPTP counter 96.5
CCOC(=O)c1ccc(NC(=O)Nc2ccc3c(c2)OCCO3)cc1	MPTP inh 74.4 | MPTP counter 78.1
CC1(C(=O)NS(=O)(=O)c2cccc(F)c2)CCN1C(=O)c1ccccc1 (stereo unspecified)	none (no result: HSF-1 act, HSP90 inh, HSF1 inhib, Platelet DG rel, dFosB act)
CCn1c(=O)n(CC)c2cc(N3CCCC3)c(NC(=O)c3cc(Cl)ccc3OC)cc21	none
CCNc1ccc([N+](=O)[O-])cc1	none
CCc1c(C(=O)Nc2ccc(OC)c(Cl)c2)[nH]c(C)c1C(C)=O	MPTP inh 88 | MPTP counter 95
CC1=CN2C(=N)/C(=C/c3ccc(Sc4ccc(Cl)cc4)o3)C(=O)N=C2S1	MPTP inh 58.2 | MPTP counter 41.5
Cc1ccc(C(=O)NNC(=S)NC(=O)c2ccc(Cl)cc2)cc1	MPTP inh 91 | MPTP counter inactive
CC(=O)NC(C)(c1ccccc1)c1nc(-c2csc3ccccc23)cs1 (stereo unspecified)	none (no result: HSF-1 act, HSP90 inh, HSF1 inhib, Platelet DG rel, dFosB act)
NNC(=O)Nc1cccc(C(F)(F)F)c1	none
Cc1nonc1NC(=O)CSc1nc(CCC2CCCC2)nc2ccccc12	MPTP inh 65.8 | MPTP counter 82.0
CC1CCCCC1NC(=S)Nc1ccc(SC(F)F)cc1 (stereo unspecified)	MPTP inh 66.4 | MPTP counter 91.0
CCN(CC)S(=O)(=O)c1ccc(N2CCOCC2)c(NC(=O)c2cc3ccccc3o2)c1	none (no result: HSF-1 act, HSP90 inh, HSF1 inhib, Platelet DG rel, dFosB act)
COc1cccc(C(=O)Nc2ccc(Cl)c(C(F)(F)F)c2)c1	MPTP inh 99.2 | MPTP counter 89.0
CC(=O)Nc1ccc(S(=O)(=O)NCC(=O)OCC(=O)NCCc2ccccc2)cc1	none (no result: HSF-1 act, HSP90 inh, HSF1 inhib, Platelet DG rel, dFosB act)
CC(C)c1ccc(NC(=O)Nc2nc(C(N)c3ccccc3Cl)cs2)cc1 (stereo unspecified)	none (no result: HSF-1 act, HSP90 inh, HSF1 inhib, Platelet DG rel, dFosB act)
C#CCOCCOCCOCCNc1nc(N2CCN(C(=O)CCCCCCCCCCNC(=O)Cn3cc(CCCCCN)nn3)CC2)nc(N2CCN(C(=O)CCCCCCCCCCNC(=O)[C@H]([C@@H](C)CC)n3cc(CCCCCN)nn3)CC2)n1	MPTP inh 163 (no result: HSF-1 act, HSP90 inh, HSF1 inhib, Platelet DG rel) | MPTP counter 101
COC(=O)C1=NN(C(=O)c2cccc(Br)c2)C(O)(c2ccc(Cl)cc2)C1 (stereo unspecified)	MPTP inh 66.6, HSF-1 act 183.2 | MPTP counter 73.2
Cc1csc(NC(=O)c2cccc(S(=O)(=O)N3CCCCC3)c2)n1	none
Cc1ccc(NC(=O)c2ccc(Cl)c(N3C(=O)C=CC3=O)c2)cc1	MPTP inh 84 | MPTP counter 86
FC(F)Oc1ccc(NC(=S)NCc2ccccc2)cc1	MPTP inh 79 | MPTP counter 81
CCOC(=O)N1CCN(c2ncnc3c2cnn3-c2ccc(OC)cc2)CC1	none
O=C(NC(NC1CCS(=O)(=O)C1)C(Cl)(Cl)Cl)c1ccc(Br)cc1 (stereo unspecified)	MPTP inh 90.9 | MPTP counter 101.9
CCC(OC(=O)CN1C(=O)C(=O)c2ccccc21)C(=O)Nc1ccccc1OC (stereo unspecified)	none
O=C(NC1CCCCC1)c1sc(=S)n2c1[nH]c(=O)c1ccccc12	MPTP inh 89.9 | MPTP counter 92.3
NC(CO)c1csc(NC(=O)Nc2cccc(Cl)c2)n1 (stereo unspecified)	none (no result: HSF-1 act, HSP90 inh, HSF1 inhib, Platelet DG rel, dFosB act)
CCC(=O)c1ccc(OCc2ccc(C(=O)c3ccccc3)cc2)cc1	MPTP inh 101.0 | MPTP counter 104.0
CN1CCN(C(c2ccc(Br)cc2)c2cc(Cl)c3cccnc3c2O)CC1 (stereo unspecified)	MPTP inh 76.4, dFosB act 29.1 | MPTP counter inactive
N#C/C(=N\Nc1ccccc1Cl)C(=O)c1ccccc1	MPTP inh 91 | MPTP counter 102
C=C(C)Cc1c(C)c(C#N)c2[nH]c3ccccc3n2c1=O	none
Cc1ccc(NN2C(=O)C=CC2=O)cc1	none
CCN(CC)S(=O)(=O)c1ccc(NC(=O)Cn2c(=O)oc3ccccc32)cc1	none
C/C=C1\COC(C(=O)NCCN2CCCC2)(C(F)(F)F)C=C1C=C1CCCCC1 (stereo unspecified)	none (no result: HSP90 inh)
Nc1nc2ccc(Cl)cc2cc1C(=O)NCCc1c[nH]c2ccccc12	MPTP inh 84.0 (no result: HSF-1 act, HSP90 inh, HSF1 inhib, Platelet DG rel, dFosB act) | MPTP counter 91.0
COCC(C)n1c(-c2ccc3c(c2)NC(=O)CO3)csc1=Nc1ccc(OC(F)F)cc1 (stereo unspecified)	MPTP inh 70.3! | MPTP counter 53.6
CCN(CC(=O)Nc1c(F)cccc1F)C(=O)c1ccc(N2C(=O)c3ccccc3C2=O)cc1	none (no result: HSP90 inh)
COc1cccc(/C=C/C(=O)Nc2ccc(OC)nc2)c1	none
O=C1NC(=O)/C(=C/c2ccc(-c3cc(C(=O)O)ccc3Cl)o2)S1	none
Cc1nc(-c2ccc(Cl)cc2)sc1C1(C)CC(c2cccc(F)c2)=NO1 (stereo unspecified)	none (no result: HSP90 inh)
CCOC(=O)c1ccc(NC(=S)NCCc2ccc(F)cc2)cc1	MPTP inh 84.7 | MPTP counter 78.8
O=C(Nc1ccc(OC(F)F)cc1)Nc1cccc(C(F)(F)F)c1	MPTP inh 86 | MPTP counter 63
